Bioassay records as filed in PubChem BioAssay.
Giardia kill – kills Giardia lamblia | Giardia lamblia trophozoite viability | activity change, % at 7.66 µM, hits read low | 340,000 tested, 0.15% active | AID 540267; in the data active means activity change below about -80%; inconclusive means between about -30% and that limit;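 further: parasites exposed to compound for two days anaerobically before the ATP read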
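Trophozoite viability was measured as ATP-dependent luminescence, read 15-30 min after reagent addition. Before that, parasites at 100 cells/well were exposed to compounds for 48 h, anaerobically, at 37 deg C.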
uPA generation – blocks generation of uPA at the cell surface | cell surface uPA generation assay, qHTS | Potency, µM (highest dose often 38.3 µM), most hits filed as inhibitors | 330,000 tested, 0.31% active | AID 540303; active means well fitted inhibition curve with a large enough effect; inconclusive means small, poorly fitted or top-dose-only effect; inactive means no such curve, though single readings can be large or run the other way; tested in mouse RAW 264.7 cells; further: nearly all actives have a fitted effect of over 55% in size
B2AR arrestin – beta2AR (human) beta-arrestin recruitment activity; P07550; beta-arrestin recruitment to beta2AR, cell-based reporter; Potency, µM (series often up to 46.1 µM), usual class: activators; 330,000 tested, 0.02% active; AID 492947; further: nearly all actives have a fitted effect of over 65% in size
Target sequence (P07550 whole entry, looked up): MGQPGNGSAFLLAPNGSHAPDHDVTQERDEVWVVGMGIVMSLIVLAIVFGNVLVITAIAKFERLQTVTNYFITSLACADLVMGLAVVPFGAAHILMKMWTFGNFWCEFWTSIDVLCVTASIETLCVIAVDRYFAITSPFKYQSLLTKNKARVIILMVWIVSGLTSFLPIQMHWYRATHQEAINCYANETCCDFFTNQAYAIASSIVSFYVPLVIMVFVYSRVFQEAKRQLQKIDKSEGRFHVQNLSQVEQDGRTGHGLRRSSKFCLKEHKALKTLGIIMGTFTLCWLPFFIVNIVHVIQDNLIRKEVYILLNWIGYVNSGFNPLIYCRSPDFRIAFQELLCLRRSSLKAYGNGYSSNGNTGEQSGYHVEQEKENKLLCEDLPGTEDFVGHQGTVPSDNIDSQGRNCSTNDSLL
ClpP mod – qHTS Assay for Activators of ClpP. purified B. subtilis ClpP, FRET peptide cleavage, 20 min. Potency, µM (highest dose often 57.5 µM). 340,000 tested, 1.9% active. AID 651965, 2013; active means well fitted falling curve with a large enough effect; inconclusive means small, poorly fitted or top-dose-only effect; inactive means no such curve, though single readings can be large or run the other way; further: the source files actives as falling curves though it sought activators and does not explain the sign; nearly all actives have a fitted effect of over 65% in size
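FRET quenching reversal measured ClpP activation: 10 microg/mL B. subtilis ClpP at pH 8 with the FRET-FV decapeptide, read at 430 nm after 320 nm excitation. The 20-min minus 0-min signal was scaled between DMSO/no-enzyme wells and ADEP (5.8 microM final).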
p53 reactivator – re-activators of mutant p53 | H1299 p53-A138V BP100-luciferase reporter, luminescence, 24 h | Potency, µM (doses to about 92.2 µM), most hits filed as activators | 320,000 tested, 0.063% active; further: nearly all actives have a fitted effect of over 45% in size
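p53-null H1299 cells stably carrying temperature-sensitive p53-A138V and a BP100-luciferase reporter were pinned with compounds (4-point, 1:5 series) and held 24 hrs at 37 deg C. Luminescence was read 10 min after detection reagent.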
Mito fusion yeast – blocks mitochondrial division or promotes mitochondrial fusion; S. cerevisiae fusion-defective mutant growth rescue, CellTiterGlo 48 h; Potency, µM (highest dose often 46.1 µM), most hits filed as activators; 320,000 tested, 0.23% active; further: nearly all actives have a fitted effect of over 45% in size
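Temperature-sensitive fusion-defective S. cerevisiae (e.g. fzo1-1, mgm1-5) were grown with compound in YPEG medium (3% ethanol, 3% glycerol) for 48 hours at 37C. Growth rescue was measured as viability by CellTiterGlo luminescence after 10 minutes at ambient.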
Of the large screens only hits and unclear results are named; the others gave an inactive call. Only some compounds are listed: those with a hit (about 2.1% of all), similar ones and a draw of the others. Unless noted, the call rests on the fitted dose curve; in most records, active means well fitted curve in the direction sought with a large enough effect; inconclusive means small, poorly fitted or top-dose-only effect, or another doubt; inactive means no such curve, though single readings can be large; an effect the other way counts as inactive or inconclusive.

COc1ccc(Cn2c(SCc3ccc(C(=O)NCc4cccs4)cc3)nc3cccnc32)cc1	ClpP mod 28µM (no result: Giardia kill, uPA generation, B2AR arrestin, p53 reactivator, Mito fusion yeast)
Clc1ccc2[nH]c3c(NCCCN4CCOCC4)ncnc3c2c1	ClpP mod 20µM
CCc1ccc(CNC(=O)c2ccc(CSc3nc4ccncc4n3Cc3ccccc3)cc2)cc1	ClpP mod 32µM (no result: Giardia kill, uPA generation, B2AR arrestin, p53 reactivator, Mito fusion yeast)
CC1CC(C)CN(C(=O)/C=C/c2ccc([N+](=O)[O-])s2)C1 (centres undefined)	Giardia kill inconclusive, uPA generation 3.5µM
O=C(O)/C=C/C(=O)Nc1ccccc1C(=O)OCC(=O)c1ccc2c(c1)OCCO2	Giardia kill inconclusive (no result: ClpP mod)
COc1cccc(N/C=C/C(=O)c2ccc(Cl)cc2)c1	p53 reactivator inconclusive
COC(=O)c1ccc(NC(=O)CC2C(=O)N(c3cccc(OC)c3)C(=O)N2Cc2cccc(OC)c2)cc1 (centres undefined)	none (no result: Giardia kill, uPA generation, B2AR arrestin, p53 reactivator, Mito fusion yeast)
Cn1c(=O)c2c(c3ccccc31)OC(=O)CC2c1cccnc1 (centres undefined)	none
O=C1CCCN1CCCNc1ncnc2c1[nH]c1ccc(Cl)cc12	ClpP mod 25.1µM
O=C(Cn1cc(SCc2cccc(Cl)c2)c2ccccc21)N1CCOCC1	p53 reactivator 28µM
Cc1ccccc1-n1nnnc1SCc1ncc(-c2ccccc2)o1	ClpP mod 32µM
Fc1ccc(Nc2nc(SCc3ccc(Cl)cc3)nc3ccccc23)cc1	ClpP mod 35µM (no result: Giardia kill, uPA generation, B2AR arrestin, p53 reactivator, Mito fusion yeast)
COc1ccc(-c2c(C)nn3c(C(F)(F)F)cc(-c4ccc(C)cc4)nc23)cc1	none (no result: Giardia kill, uPA generation, B2AR arrestin, p53 reactivator, Mito fusion yeast)
O=C(Nc1ncccn1)c1ccc([N+](=O)[O-])o1	Giardia kill -93 (no result: ClpP mod)
O=C(/C=C/c1ccc([N+](=O)[O-])s1)N1CCCCC1	Giardia kill -82, p53 reactivator inconclusive (no result: ClpP mod)
Cc1cccc(CN2CCN(C(=O)c3cccc4ccccc34)CC2)c1	ClpP mod 32µM
COc1ccc(N(C(=O)c2snc(C(N)=O)c2N)C(C(=O)NC2CCCCC2)c2ccc(F)cc2)c(OC)c1 (centres undefined)	none (no result: ClpP mod)
Cc1cccc(C)c1NC(=O)C(C1CC1)n1c(-c2ccc(C(F)(F)F)cc2)nc2ccccc21 (centres undefined)	none (no result: Giardia kill, uPA generation, B2AR arrestin, p53 reactivator, Mito fusion yeast)
CCOc1ccc2nc(N3CCN(C(=O)c4ccc5c(c4)CCCC5)CC3)sc2c1	none (no result: Giardia kill, uPA generation, B2AR arrestin, p53 reactivator, Mito fusion yeast)
CCN(CC)c1cc(C)c2cc(NC(=O)CNC(C)=O)ccc2n1	ClpP mod 16µM
CN1CCc2c(sc3c2C(=O)NC(c2ccco2)N3)C1 (centres undefined)	ClpP mod 28.2µM (no result: uPA generation)
Cc1ccc(C(=O)NC(NCc2ccccc2)C(Cl)(Cl)Cl)cc1 (centres undefined)	ClpP mod 14µM
CN(C)c1ccc(/C=C/c2ccnc3c(N)cccc23)cc1	none (no result: Giardia kill, uPA generation, B2AR arrestin, p53 reactivator, Mito fusion yeast)
CC1CCCC(C)N1CCCNC(=O)c1ccc2nc(N3CCCCC3)sc2c1 (centres undefined)	uPA generation inconclusive
COc1ccc(CCn2c(=N)c(C(=O)NCc3ccco3)cc3c(=O)n4ccccc4nc32)cc1OC	none (no result: B2AR arrestin, p53 reactivator, Mito fusion yeast)
CCN(CC)CCOC(=O)c1ccc(N/C=C(/C#N)c2nc(-c3ccc4c(c3)OCO4)cs2)cc1	Giardia kill -102.8 (no result: ClpP mod)
Oc1ccc(-c2nc3ccc4ccccc4c3c3c2CCC3)cc1O	p53 reactivator inconclusive, Mito fusion yeast 16µM
CCCCn1c(O)c(N=Nc2ccccn2)c2ccccc21	none
O=C(O)Cc1coc2cc3c(cc12)CCC3	ClpP mod 25.1µM
O=C1c2cccc3cccc(c23)C(=O)N1c1ccncc1	ClpP mod 10µM
O=C(C1COc2ccccc2O1)N1CCOCC1 (centres undefined)	ClpP mod 16µM
CCC(c1nnnn1Cc1ccc(OC)cc1)N(CCCO)Cc1cc2cc3c(cc2[nH]c1=O)OCO3 (centres undefined)	ClpP mod 22µM (no result: uPA generation)
CCOc1cc(C2Nc3ccccc3C(=O)N2Cc2ccco2)ccc1OCc1ccccc1Cl (centres undefined)	none (no result: uPA generation, B2AR arrestin, p53 reactivator, Mito fusion yeast)
CCCCCCCC/C=C\CCCCCCCC(=O)NCCc1ccc(O)c(O)c1	uPA generation 3.2µM, Mito fusion yeast inconclusive
CCOC(=O)CSc1nc2sc3c(c2c(=O)n1-c1ccc(OCC)cc1)CCN(C)C3	p53 reactivator inconclusive
COc1cccc2sc(=NC(=O)CCS(=O)(=O)c3ccc(C)cc3)n(C)c12	ClpP mod 3.2µM
CCOC(=O)N1CCc2c(sc3c2C(=O)NC(c2ccccc2)N3)C1 (centres undefined)	ClpP mod 28.2µM
